# Records with an inconclusive call do not appear. Activity calls are given as the source filed them. Unless noted, the call rests on the fitted dose curve; in most records, active means well fitted curve in the direction sought with a large enough effect; inconclusive means small, poorly fitted or top-dose-only effect, or another doubt; inactive means no such curve, though single readings can be large; an effect the other way counts as inactive or inconclusive.
# System: not listed separately
# Experiment: qHTS for Activators of Parkin Expression: LOPAC Validation Assay (FLuc Reporter) (AID 720573)
# Details: Cell line, PRKN promoter firefly luciferase reporter, vehicle wells = 0, positive control = 100%; series mostly up to 46.1 µM; activation: at the top concentration
# Method in brief: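 Cells seeded, 24 h; compounds pinned, 7-pt dose response; 24 h at 37 C/5% CO2; volume reduced; FLuc reagent 10 min RT; luminescence read. Normalization: DMSO = 0, positive control = 100%.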
row,SMILES,activation
1,O=c1[nH]c(=O)n([C@H]2C[C@@H](O)[C@@H](CO)O2)cc1C=CBr,-7.21% (inactive)
2,CN[C@H](CC(C)C)C(=O)N[C@H]1C(=O)N[C@@H](CC(N)=O)C(=O)N[C@@H]2C(=O)N[C@H]3C(=O)N[C@H](C(=O)N[C@H](C(=O)O)c4cc(O)cc(O)c4-c4cc3ccc4O)[C@H](O)c3ccc(c(Cl)c3)Oc3cc2cc(c3O[C@@H]2O[C@H](CO)[C@@H](O)[C@H](O)[C@@H]2O[C@H]2C[C@](C)(N)[C@H](O)[C@H](C)O2)Oc2ccc(cc2Cl)[C@H]1O,-4.44% (inactive)
3,COc1ccc2cc([S+]([O-])Cc3ncc(C)c(OC)c3C)nc2c1,-3.78% (inactive)

# System: not listed separately
# Experiment: qHTS assay for small molecule agonists of the antioxidant response element (ARE) signaling pathway measured by Nrf2-dependant transcriptional activity (AID 720636; active means well fitted curve in the direction sought with a large enough effect in the repeat runs; an effect the other way counts as inactive or inconclusive;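 further: HepG2 cells with an ARE-driven luciferase reporter; % of control where 0% means no effect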)
# Details: ARE-luc HepG2, Nrf2 luciferase reporter, 16 h; series mostly up to 92.4 µM; activation: at the top concentration
# Method in brief: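 Attachment 6 hr at 37 C, then compound versus DMSO vehicle for 16 hr in ARE-luc HepG2 cells (1% dialyzed FBS); luminescence recorded 30 min after ONE-Glo addition at room temperature.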
row,SMILES,activation
1,C[C@]12CC[C@@H]3c4ccc(O)cc4CC[C@H]3[C@H]1CC[C@H]2O,0.147% (inactive)
2,OC[C@@H](O)[C@@H](O)[C@H](O)[C@@H](O)CO,0.25% (inactive)
3,Cc1cc(O)c2c(c1)C(=O)c1cccc(O)c1C2=O,1.2% (inactive)
4,CC(C=CC1=C(C)CCCC1(C)C)=CC=CC(C)=CC(=O)Nc1ccc(O)cc1,-4.32% (inactive)

# System: not listed separately
# Experiment: qHTS assay for small molecule agonists of the antioxidant response element (ARE) signaling pathway measured by Nrf2-dependant transcriptional activity - cell viability counter screen (AID 720653; active means well fitted curve in the direction sought with a large enough effect in the repeat runs; an effect the other way counts as inactive or inconclusive; further: on the % scale 0 is the no-effect control and ±100 the full control effect)
# Details: ARE-bla HepG2 viability, CellTiter-Glo ATP luminescence, 16 h; stronger effect = lower value
# Method in brief: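 ARE-bla HepG2 cells (2,000/well) rested 5 hrs at 37C/5% CO2, then exposed to compounds in DMSO for 16 hrs. Viability was read in the same wells as intracellular ATP by luminescence, 30 min at room temperature after reagent addition.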
row,SMILES,max response
1,C[C@]12CC[C@@H]3c4ccc(O)cc4CC[C@H]3[C@H]1CC[C@H]2O,-1.4% (inactive)
2,OC[C@@H](O)[C@@H](O)[C@H](O)[C@@H](O)CO,2.04% (inactive)
3,O=C1c2cccc(O)c2C(=O)c2c(O)cc(CO)cc21,1.52% (inactive)
4,Cc1cc(O)c2c(c1)C(=O)c1cccc(O)c1C2=O,-8.79% (inactive)

# Target: T1, Hexokinase-4 (Homo sapiens) + Glucokinase regulatory protein (Homo sapiens) (UniProt P35557+Q14397)
# T1 sequence (P35557 whole entry, looked up): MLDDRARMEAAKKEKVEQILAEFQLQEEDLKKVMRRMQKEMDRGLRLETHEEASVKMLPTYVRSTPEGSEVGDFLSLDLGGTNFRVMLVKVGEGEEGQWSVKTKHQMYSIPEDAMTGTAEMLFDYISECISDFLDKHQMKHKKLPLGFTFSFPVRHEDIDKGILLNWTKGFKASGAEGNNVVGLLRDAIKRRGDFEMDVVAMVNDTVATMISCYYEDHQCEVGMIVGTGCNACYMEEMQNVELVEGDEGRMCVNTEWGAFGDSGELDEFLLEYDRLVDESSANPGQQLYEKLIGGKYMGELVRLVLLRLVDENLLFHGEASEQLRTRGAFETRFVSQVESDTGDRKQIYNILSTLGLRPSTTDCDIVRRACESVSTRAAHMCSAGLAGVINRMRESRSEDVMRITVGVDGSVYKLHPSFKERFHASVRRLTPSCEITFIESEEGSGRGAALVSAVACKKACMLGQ
# T1 sequence (Q14397 whole entry, looked up): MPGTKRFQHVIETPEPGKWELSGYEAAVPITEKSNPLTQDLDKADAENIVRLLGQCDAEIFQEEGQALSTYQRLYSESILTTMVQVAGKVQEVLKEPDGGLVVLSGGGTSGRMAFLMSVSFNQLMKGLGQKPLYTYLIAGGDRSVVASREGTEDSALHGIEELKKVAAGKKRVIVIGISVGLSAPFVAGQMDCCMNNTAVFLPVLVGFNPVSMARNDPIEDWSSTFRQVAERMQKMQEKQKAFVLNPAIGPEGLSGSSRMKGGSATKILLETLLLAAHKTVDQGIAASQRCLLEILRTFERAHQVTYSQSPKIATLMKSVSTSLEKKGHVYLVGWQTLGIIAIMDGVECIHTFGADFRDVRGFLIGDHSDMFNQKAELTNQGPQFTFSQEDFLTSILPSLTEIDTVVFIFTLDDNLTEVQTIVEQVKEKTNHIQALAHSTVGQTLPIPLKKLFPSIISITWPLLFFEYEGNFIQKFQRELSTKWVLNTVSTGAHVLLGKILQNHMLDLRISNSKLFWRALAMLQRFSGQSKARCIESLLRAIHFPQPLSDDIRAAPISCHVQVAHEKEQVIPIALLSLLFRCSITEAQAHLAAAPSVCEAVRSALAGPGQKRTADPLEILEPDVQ
# Experiment: qHTS assay for inhibitors of recombinant human GCK-GKRP interaction: Diaphorase-coupled assay (AID 743205)
# Details: G6PDH/diaphorase resorufin fluorescence; series mostly up to 57.5 µM; activity change, positive = activation: at the top concentration
# Method in brief: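 25 mM Hepes pH 7.6, 5 mM glucose, 0.4 mM ATP, 4 U/ml G6PDH; 10 nM each GST-GCK/FLAG-GKRP. Kinetic fluorescence read, 1/min × 30 min. Normalized: DMSO ± enzyme = max/min.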
row,SMILES,"activity change, positive = activation"
1,O=c1[nH]c(=O)n([C@H]2C[C@@H](O)[C@@H](CO)O2)cc1C=CBr,-7.36% (inactive)
2,CN[C@H](CC(C)C)C(=O)N[C@H]1C(=O)N[C@@H](CC(N)=O)C(=O)N[C@@H]2C(=O)N[C@H]3C(=O)N[C@H](C(=O)N[C@H](C(=O)O)c4cc(O)cc(O)c4-c4cc3ccc4O)[C@H](O)c3ccc(c(Cl)c3)Oc3cc2cc(c3O[C@@H]2O[C@H](CO)[C@@H](O)[C@H](O)[C@@H]2O[C@H]2C[C@](C)(N)[C@H](O)[C@H](C)O2)Oc2ccc(cc2Cl)[C@H]1O,-5.44% (inactive)
3,COc1ccc2cc([S+]([O-])Cc3ncc(C)c(OC)c3C)nc2c1,-1.59% (inactive)

# Target: T1, Hexokinase-4 (Homo sapiens) + Glucokinase regulatory protein (Homo sapiens)
# Experiment: qHTS assay for inhibitors of recombinant human GCK-GKRP interaction: ADP-Glo assay (AID 743206);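 further: plate controls were DMSO plus enzyme for no effect and no enzyme for full effect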
# Details: ADP-Glo luminescence, 60 min, 0% = vehicle-only wells with enzyme present; series mostly up to 76.9 µM; activity, positive = activation: at the top concentration
# Method in brief: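 GST-GCK and FLAG-GKRP (15 nM each in the dispensed mix, with 2 uM S6P) react with 0.4 mM ATP and 5 mM glucose (final) in Hepes pH 7.6 for 60 min at room temperature. ADP is measured by ADP-Glo luminescence.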
row,SMILES,"activity, positive = activation"
1,O=c1[nH]c(=O)n([C@H]2C[C@@H](O)[C@@H](CO)O2)cc1C=CBr,5.11% (inactive)
2,CN[C@H](CC(C)C)C(=O)N[C@H]1C(=O)N[C@@H](CC(N)=O)C(=O)N[C@@H]2C(=O)N[C@H]3C(=O)N[C@H](C(=O)N[C@H](C(=O)O)c4cc(O)cc(O)c4-c4cc3ccc4O)[C@H](O)c3ccc(c(Cl)c3)Oc3cc2cc(c3O[C@@H]2O[C@H](CO)[C@@H](O)[C@H](O)[C@@H]2O[C@H]2C[C@](C)(N)[C@H](O)[C@H](C)O2)Oc2ccc(cc2Cl)[C@H]1O,-2.37% (inactive)
3,COc1ccc2cc([S+]([O-])Cc3ncc(C)c(OC)c3C)nc2c1,1.61% (inactive)

# Target: T1, Hexokinase-4 (Homo sapiens) + Glucokinase regulatory protein (Homo sapiens)
# Experiment: qHTS assay for inhibitors of recombinant human GCK-GKRP interaction: HTRF assay (AID 743207);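 further: 0% = DMSO with GCK present and -100% = DMSO wells lacking GCK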
# Details: recombinant GCK-GKRP HTRF binding, 60 min, with sorbitol-6-phosphate; series mostly up to 57.5 µM; activity change, negative = inhibition: at the top concentration
# Method in brief: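 5 nM GST-GCK + 5 nM FLAG-GKRP + 2 uM S6P, pH 7.1 buffer (25 mM Hepes, 2 mM MgCl2, 25 mM KCl, 1 mM DTT, Tween/BSA); pin-transferred cpd; anti-FLAG XL665/anti-GST K; 60 min RT; HTRF.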
row,SMILES,"activity change, negative = inhibition"
1,O=c1[nH]c(=O)n([C@H]2C[C@@H](O)[C@@H](CO)O2)cc1C=CBr,9.48% (inactive)
2,CN[C@H](CC(C)C)C(=O)N[C@H]1C(=O)N[C@@H](CC(N)=O)C(=O)N[C@@H]2C(=O)N[C@H]3C(=O)N[C@H](C(=O)N[C@H](C(=O)O)c4cc(O)cc(O)c4-c4cc3ccc4O)[C@H](O)c3ccc(c(Cl)c3)Oc3cc2cc(c3O[C@@H]2O[C@H](CO)[C@@H](O)[C@H](O)[C@@H]2O[C@H]2C[C@](C)(N)[C@H](O)[C@H](C)O2)Oc2ccc(cc2Cl)[C@H]1O,1.37% (inactive)
3,COc1ccc2cc([S+]([O-])Cc3ncc(C)c(OC)c3C)nc2c1,-7.06% (inactive)

# From PubChem BioAssay (NCATS)
